For 40 compounds, inhibition results are on record in PubChem BioAssay.

Each structure is given as a SMILES string. Unmarked numbers belong to inactive results. How the calls were made is not given here.

In this assay the target is Pantothenate synthetase (Mycobacterium tuberculosis (strain ATCC 25618 / H37Rv)) (UniProt P9WIL5). The assay is described as follows: Coupled enzyme confirmation of inhibitors against recombinant Mtb PanC (AID 375).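 Further: 0% = full reaction with vehicle and 100% = no enzyme background.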 As to conditions: coupled enzyme assay; at 10 µM, stronger effect = higher value.
Pantothenate synthetase (Mycobacterium tuberculosis (strain ATCC 25618 / H37Rv)), sequence (P9WIL5 whole entry, looked up): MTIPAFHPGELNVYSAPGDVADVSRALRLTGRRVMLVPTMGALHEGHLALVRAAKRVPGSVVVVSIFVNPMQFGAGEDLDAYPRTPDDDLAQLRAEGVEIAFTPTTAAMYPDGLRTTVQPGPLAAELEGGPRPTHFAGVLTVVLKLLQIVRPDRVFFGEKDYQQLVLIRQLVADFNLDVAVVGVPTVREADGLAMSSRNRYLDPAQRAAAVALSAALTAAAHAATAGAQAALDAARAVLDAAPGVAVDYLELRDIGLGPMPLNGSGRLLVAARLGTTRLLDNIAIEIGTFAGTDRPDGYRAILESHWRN
For orientation: inhibition means the share of the control response that was lost under treatment. In the case of `O=C(O)c1cc(=O)cc(C(=O)O)[nH]1`, the inhibition is 0%.
Turning to `CCC(=O)OC1(C#CCOc2ccc(OC)cc2)CCN(C)CC1`, the inhibition was 0%.
For the compound `COc1ccc(C(=O)Nn2c(C3CCC3)nc3ccccc3c2=O)c(OC)c1`, the inhibition is 0%.
The result for `COc1ccc(NC(=O)C23CCC(C)(C(=O)C2)C3(C)C)cc1` (stereo not given) reads 0%; that for `CC(NC(=O)c1noc2c1CCCCC2)c1ccccc1` (stereo not given), 0%; that for `Cc1cccc(C(=O)N2CCN(C(=O)c3cccc(C)c3)C(C)C2)c1` (stereo not given), 0%.
Turning to `CCN1CCN(CCCNC(=O)c2cn(CCOC)c(=O)c3c2c2ccccc2n3C)CC1`, the inhibition is 0%.
The result for `CCc1ccc(C2CC(c3cccc(OC)c3)n3nc(N)nc3N2)cc1` (stereo not given) reads 3%; that for `C=CCOc1nc(N(C)C)nc(N(C)C)n1`, 7%; that for `CCc1cccc2c3c([nH]c12)C(CC)(CC(=O)O)OCC3` (stereo not given), 0%.
The result for `COc1ccc(NC(=O)CCNC(=O)Cn2ccc3ccccc3c2=O)c(OC)c1` reads 0%; that for `CN(C)c1cccc(C(=O)OCC(=O)NCc2ccco2)c1`, 0%; that for `COc1ccc(C(O)Cn2c(=N)n(CCCN(C)C)c3ccccc32)cc1` (stereo not given), 0%.
The same measure for `COc1ccc(CNC(=O)c2nnn(Cc3ccc(OC)cc3)c2N)cc1`: 0%.
As for `Cc1cc(C)nc(/N=C2\NC(=O)CC(C(=O)O)N2c2ccc(Cl)cc2)n1` (stereo not given), the inhibition is 0%.
Consider `CCN(CC)c1ccc(NC(=O)CN2CCN(CC(=O)Nc3ccccc3F)CC2)cc1`, for which the inhibition is 1%.
Turning to `CCCN(CCC)C(=O)C1CCN(c2cc(C)nc3c(-c4ccc(OC)c(OC)c4)c(C)nn23)CC1`, the inhibition is 0%.
The result for `O=C(NCCCCNC(=O)c1c(F)c(F)c(F)c(F)c1F)c1c(F)c(F)c(F)c(F)c1F` reads 0%; that for `COC(=O)c1ccc(NC(=O)C2CC(=O)N(c3cc(C)ccc3C)C2)cc1` (stereo not given), 5%.
The result for `CC1(C)CC(CCNC(=O)c2ccco2)CC(C)(C)N1` reads 0%.
The same measure for `Cc1ccc(-c2nn(-c3ccccc3)cc2CN(Cc2ccccc2)C(=O)CCC(=O)O)o1`: 8%; for `Clc1cccc(-c2nnc(-c3ccccc3)o2)c1`: 0%.
Regarding `CCSc1nnc(NC(=O)c2ccccn2)s1`, the inhibition was 1%.
The result for `O=S(=O)(Nc1cccnc1)c1cc(Cl)ccc1Cl` reads 0%.
The result for `O=C(c1ccc(Br)cc1)N1CCN(S(=O)(=O)c2ccccc2)CC1` reads 0%; that for `Cc1nc2c(-c3ccccc3)c(C)[nH]n2c(=O)c1Cl`, 0%; that for `Cc1ccc(C(=O)Nc2ccc3c(c2)OCO3)cc1S(=O)(=O)N1CCCC1`, 0%.
The same measure for `O=C1c2ccccc2C(=O)N1C/C=C/CN1C(=O)c2ccccc2C1=O`: 0%; for `O=C1CN(c2nc3ccccc3n3cnnc23)CC(=O)N1CCc1ccccc1`: 4%.
`O=c1c2cc(N3CCOCC3)ccc2[nH]c(=S)n1CCCN1CCCC1`: the inhibition is 13%.
The same measure for `COc1ccc(-n2ncc3c(NCCCN4CCOCC4)ncnc32)cc1`: 6%.
On to `O=S(=O)(c1ccc(S(=O)(=O)N2CCN3CCCC3C2)cc1)N1CCCC1` (stereo not given), for which the inhibition was 0%.
The result for `Nc1nnc(SCC(=O)N2CCN(c3ccccc3)CC2)n1-c1ccccc1` reads 7%; that for `C=CCSc1nnc(NC(=O)c2ccc(S(=O)(=O)NCC3CCCO3)cc2)s1` (stereo not given), 1%.
As to `O=C(CSc1n[nH]c(-c2cccs2)n1)N1CCN(S(=O)(=O)c2ccccc2)CC1`, the inhibition is 0%.
The same measure for `Cn1cc(CN2CCc3ccccc3C2)c2ccccc21`: 9%.
As for `CSc1nnc(-c2ccccc2)n1C`, the inhibition is 7%.
Turning to `CCn1cc(C(=O)NCc2ccco2)c(=O)c2cc(F)c(N3CCN(C(=O)c4ccco4)CC3)cc21`, the inhibition was 0%.
The same measure for `CS(=O)(=O)N1CCN(c2ccccc2NC(=O)c2ccc(-c3ccc(Cl)cc3Cl)o2)CC1`: 7%; for `OCCN1CCN(CC(O)COc2ccc3ccccc3c2)CC1` (stereo not given): 0%.
